Source: PubChem BioAssay (The Scripps Research Institute Molecular Screening Center)
ADAM10 inh – human ADAM10 inhibitors, primary screen, biochemical, QFRET, HTS. Disintegrin and metalloproteinase domain-containing protein 10 (Homo sapiens), O14672. actives 0.62% (n = 370,000). recombinant ADAM10, EDANS/DABCYL FRET peptide cleavage, 3 h. inhibition, % at 7 µM;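 active means inhibition above a per-campaign cutoff equal to the mean of compounds falling between control-based bounds plus 3 SD, cut at about 20% in these data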;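 further: 0% = DMSO wells while the 100% control is not disclosed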
PLC-beta3 inh – human PLC-beta3 inhibitors, primary screen, biochemical, fluorescence; 1-phosphatidylinositol 4,5-bisphosphate phosphodiesterase beta-3 (Homo sapiens), Q01970; Purified PLC-beta3, fluorogenic substrate; inhibition, % at 12.2 µM; actives 0.18% (n = 370,000); AID 720704, 2013; in the data active means inhibition above about 11%;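 further: 0% = median of compound wells on plate and 100% = full blocker control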
ADAM17 inh – ADAM17 inhibitors, primary screen, biochemical, QFRET; Disintegrin and metalloproteinase domain-containing protein 17 (Homo sapiens), P78536; recombinant ADAM17, EDANS/DABCYL FRET peptide cleavage; inhibition, % at 6.95 µM; actives 0.83% (n = 370,000); AID 720648, 2013;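 active means inhibition above the mean of compounds lying between control limits plus 3 SD, set per campaign, cut at about 8.5% in these data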;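 further: 0% = DMSO-only wells as the low control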
PLC-gamma1 inh – PLC-gamma1 enzyme inhibitors, primary screen, biochemical, fluorescence, purified enzyme. 1-phosphatidylinositol 4,5-bisphosphate phosphodiesterase gamma-1 (Homo sapiens), P19174. actives 0.84% (n = 370,000). inhibition, % at 12.2 µM. fluorogenic substrate; in the data active means inhibition above about 9.5%
KLK7 zymogen act – proKLK7 zymogen activators, primary screen, biochemical, fluorescence intensity; Kallikrein-7 (Homo sapiens), P49862; purified proKLK7, EDANS-DABCYL substrate fluorescence; 100% is mature enzyme control, 0% vehicle; activation, % at 7 µM; actives 0.9% (n = 370,000); AID 652039, 2013;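 active means activation above the mean of all tested compounds plus 3 SD, computed per campaign excluding outliers beyond control limits, cut at about 13% in these data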
* hit, by the source's call; i = inactive. A selection: hits, their analogues and other compounds. The true share with any hit is near 2.9%.

SMILES	ADAM10 inh	PLC-beta3 inh	ADAM17 inh	PLC-gamma1 inh	KLK7 zymogen act
O=C(c1ccc(F)cc1)c1cccc(C(=O)c2ccc(F)cc2)n1	-7	11*	2	3	-1
Cc1ccc(S(=O)(=O)N2CCN(C(=O)COC(=O)COc3ccc(Cl)cc3)CC2)c(C)c1	-9	3	6	13*	0
CCOC(=O)N1CCN(CC(=O)Nc2ccc(C)cc2)CC1	1	-2	-1	-1	1
C=CCN1C(=O)N/C(=C/c2ccc(N3CCOCC3)o2)C1=O	-4	3	-3	-1	8
CC1CCN(CCCn2c(=S)[nH]c3ccc(N4CCOCC4)cc3c2=O)CC1	-115	i	-30	i	53*
CC1(C)CC(=O)C(C=NCCN2CCN(C(=O)NC34CC5CC(CC(C5)C3)C4)CC2)=C(O)C1	11	4	-1	5	0
CCOc1ccc(CC(=O)NCC2(N3CCCCC3)CCCCC2)cc1	11	-5	-1	1	0
Cc1cccc(COCC(Cc2ccccc2)N2CCN(C(=O)c3ccc(Cl)c(Cl)c3)CCC2=O)c1 (stereo not given)	28*	4	6	4	0
Cc1ccc2nc(NC(=O)C3CCN(S(=O)(=O)c4cccs4)CC3)sc2c1	21*	2	6	2	0
O=C(O)Cc1c[nH]c2cccc(O)c12	-3	10	1	25*	1
C[C@H]1CN([C@@H](C)CO)C(=O)c2cccc(NC(=O)Nc3ccc(C(F)(F)F)cc3)c2O[C@@H]1CN(C)S(=O)(=O)c1ccc(Cl)cc1	24*	-1	9.2*	6	1
CCN(CC)S(=O)(=O)c1ccc(C(=O)Nc2cc3oc4ccccc4c3cc2OC)cc1	2	-5	1	-1	-5
CN(C)c1ccc(N=Nc2ccccc2C(=O)OCC(=O)NCC2CCCCC2)cc1	13	2	6	11*	1
CC1=C(O)C(=O)C(C2=C(O)C(=O)C(C)=C(O)C2=O)=C(O)C1=O	-5	4	-4	47*	0
O=C(O)c1ccc(S(=O)(=O)/N=C2\C=C(Nc3ccccc3F)C(=O)c3ccccc32)cc1	-11	0	2	20*	0
O=S(=O)(NCCOc1ccccc1F)c1cccc(Br)c1	6	-5	-1	-1	0
CCC1NC(=O)c2cc(S(N)(=O)=O)c(Cl)cc2N1 (stereo not given)	-182	-46	-51	-39	0
COc1ccc(CN(C(=O)Cc2c[nH]c3ccccc23)C(C(=O)NC2CCCCC2)c2ccc(C)o2)cc1 (stereo not given)	26*	-2	12*	2	1
CCOC(=O)NC(NC(=S)Nc1ccc(OCC)cc1)C(Cl)(Cl)Cl (stereo not given)	-2	0	0	2	-1
O=C(O)c1cccc(N2C(=O)/C(=C/c3ccc(SCc4ccc(Cl)cc4)o3)SC2=S)c1	-10	-4	-4	32*	0
C=CCSc1nc2c(c(C3CC=CCC3)c1C#N)CCC2 (stereo not given)	-4	2	-4	0	1
Cc1ccc(S(=O)(=O)c2ccc([N+](=O)[O-])cn2)cc1	7	6	0	11*	0
O=C(/C=N/O)NCCCN1CCCCCC1	9	5	2	3	1
CCCCn1c(N)c(N(CC)C(=O)c2ccc(N3CCCC3=O)cc2)c(=O)[nH]c1=O	-4	-7	-4	-3	1
C=CC[C@@H](CC(=O)N(CCO)Cc1ccccc1)C(=O)N[C@H](C)COC(=O)[C@@H](CC=C)Cc1ccc(F)cc1	6	0	2	1	1
SMILES	ADAM10 inh	PLC-beta3 inh	ADAM17 inh	PLC-gamma1 inh	KLK7 zymogen act
COCCNC(=O)c1cc2ncc(Br)cn2n1	-10	-11	-8	-6	0
CCC(=O)Nc1ccc2ccccc2c1	-41	4	1	0	1
Cc1cccnc1NC(=S)NC(=O)c1cncc(Br)c1	-54	-2	-20	-2	32*
Cc1ccc(CNC(=O)c2nnc(CS(=O)(=O)c3ccccc3)o2)cc1	6	1	1	0	0
Cc1nn(C)c(C)c1CN(C)C(=O)c1cc2nc(-c3ccco3)cc(C(F)(F)F)n2n1	-181	-486	-56	-393	5
Oc1c(C(Nc2cccc(C(F)(F)F)c2)c2ccncc2)ccc2cccnc12 (stereo not given)	12	-10	45*	-4	1
CCCCn1c(=O)cc(C)n(-c2ccccc2)c1=O	-1	-4	5	4	0
CN(Cc1c(O)ccc2c1oc(=O)c1ccccc12)C1CCCCC1	-34	-356	-7	-245	-3
CCCCn1c(-c2csc3c2CCC(C)C3)n[nH]c1=S (stereo not given)	12	-1	6	-2	0
CCN1CCN(Cc2ccc(NC(=O)c3cc(NC(=O)C(=O)c4c[nH]c5ccccc45)cc(OC)c3)cc2C(F)(F)F)CC1	22*	-20	9.0*	-13	-3
O=c1cc(CO)occ1OCc1cccc(F)c1	0	7	0	9	0
CC(C)(C)C(=O)c1c(N)[nH]c(C(=O)c2ccccc2)c1-c1cc2ccccc2nc1Cl	-44	-65	-13	-50	6
O=C(NCc1ccco1)/C(=C\c1ccccc1)NC(=O)c1ccccc1	-3	-6	-4	-4	0
Cn1cnc(C(=O)NCc2ccc(CNC(=O)OC(C)(C)C)cc2)c1C(=O)NCc1ccc(CNC(=O)OC(C)(C)C)cc1	21*	1	11*	7	-1
Oc1ccc(N2CCN(C(c3cccs3)c3nnnn3CCc3ccccc3)CC2)cc1 (stereo not given)	21*	0	2	-1	1
Cc1cc(C)c2sc(NNC(=O)c3ccc(S(=O)(=O)N4CCc5ccccc5C4)cc3)nc2c1	11	-64	11*	-59	-1
CC1(C)CC2CC(C)(CN2C(=O)COC(=O)c2cncc(Br)c2)C1 (stereo not given)	-3	-3	-6	-19	-1
CC1(C)C(C=C(Cl)Cl)C1C(=O)Nc1ccc([N+](=O)[O-])cc1 (stereo not given)	25*	3	11*	4	0
CC(=O)Nc1cc(OC(C)=O)c2nonc2c1OC(C)=O	-73	-89	-22	-33	40*
COC1=C(Br)C(=O)c2nc(C)ccc2C1=O	-10	-1	7	15*	7
O=C(O)c1cc(-c2ccccc2)nn1CC1CC(c2cccc([N+](=O)[O-])c2)=NO1 (stereo not given)	-2	6	3	9.9*	0
COC(=O)[C@]12C[C@H](CC(=O)NCCCCc3ccccc3)C(=O)N(Cc3ccc(Cl)cc3Cl)C1=C[C@H](COCc1ccccc1)O[C@@H]2C	7	1	2	-1	0
CC(C)C[C@H](NC(=O)c1nc[nH]c1C(=O)N[C@@H](CC(C)C)C(=O)OC(C)(C)C)C(=O)OC(C)(C)C	11	8	9.5*	9	0
